In all, about 360,000 compounds went through this assay and about 1,700 (0.47%) were called active. Not shown: some 2% with an inconclusive outcome. Many of the other results were omitted from the sample, so actives are more common in it than they were. A number with no mark means an inactive call. Calls follow the shape of the dose curve; as a rule, active = well fitted inhibition curve with a large enough effect; inconclusive = small, poorly fitted or top-dose-only effect; inactive = no such curve, though single readings can be large or run the other way.
Molecular target: Bifunctional 3'-5' exonuclease/ATP-dependent helicase WRN (Homo sapiens) (UniProt Q14191)
Sequence (Q14191 whole entry, looked up): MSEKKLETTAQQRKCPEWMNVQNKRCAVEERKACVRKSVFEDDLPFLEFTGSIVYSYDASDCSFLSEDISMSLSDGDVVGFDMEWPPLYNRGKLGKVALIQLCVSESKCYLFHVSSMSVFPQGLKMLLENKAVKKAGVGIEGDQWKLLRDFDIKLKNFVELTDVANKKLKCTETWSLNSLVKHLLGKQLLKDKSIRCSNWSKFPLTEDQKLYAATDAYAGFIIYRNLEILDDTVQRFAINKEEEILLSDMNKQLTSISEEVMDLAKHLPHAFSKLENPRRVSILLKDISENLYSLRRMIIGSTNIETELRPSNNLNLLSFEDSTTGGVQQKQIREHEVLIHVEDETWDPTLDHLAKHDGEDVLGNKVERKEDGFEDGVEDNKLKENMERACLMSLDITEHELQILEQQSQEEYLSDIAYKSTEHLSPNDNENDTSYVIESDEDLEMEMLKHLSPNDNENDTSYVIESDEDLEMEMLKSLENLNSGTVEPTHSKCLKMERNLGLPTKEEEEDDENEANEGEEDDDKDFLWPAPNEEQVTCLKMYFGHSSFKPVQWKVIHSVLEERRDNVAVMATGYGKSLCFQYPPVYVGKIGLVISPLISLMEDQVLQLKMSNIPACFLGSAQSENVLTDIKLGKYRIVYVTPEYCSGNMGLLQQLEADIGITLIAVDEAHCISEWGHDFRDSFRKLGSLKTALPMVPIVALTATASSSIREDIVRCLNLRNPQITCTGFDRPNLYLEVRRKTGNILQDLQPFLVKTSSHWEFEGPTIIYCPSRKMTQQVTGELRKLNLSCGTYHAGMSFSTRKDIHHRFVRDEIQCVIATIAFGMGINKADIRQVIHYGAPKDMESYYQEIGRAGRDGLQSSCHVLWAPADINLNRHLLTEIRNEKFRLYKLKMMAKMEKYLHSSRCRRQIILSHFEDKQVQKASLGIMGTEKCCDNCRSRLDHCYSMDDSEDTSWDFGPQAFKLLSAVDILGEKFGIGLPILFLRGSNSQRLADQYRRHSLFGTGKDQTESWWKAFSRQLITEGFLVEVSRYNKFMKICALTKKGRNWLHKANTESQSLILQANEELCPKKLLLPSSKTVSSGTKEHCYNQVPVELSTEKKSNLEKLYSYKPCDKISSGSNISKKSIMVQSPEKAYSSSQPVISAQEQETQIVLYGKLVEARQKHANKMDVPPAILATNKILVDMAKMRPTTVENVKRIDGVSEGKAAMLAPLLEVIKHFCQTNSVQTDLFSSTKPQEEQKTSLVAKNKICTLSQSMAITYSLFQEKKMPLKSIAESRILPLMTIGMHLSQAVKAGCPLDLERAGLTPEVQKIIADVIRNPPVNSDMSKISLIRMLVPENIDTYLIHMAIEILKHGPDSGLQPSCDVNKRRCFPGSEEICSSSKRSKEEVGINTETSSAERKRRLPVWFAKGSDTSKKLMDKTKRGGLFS
Assay: qHTS for Inhibitors of WRN Helicase; also: nearly all actives have a fitted effect of over 55% in size
Details: WRN helicase unwinding, fluorescent forked duplex, kinetic; series mostly up to 114 µM; activity change, negative = inhibition: at the top concentration
From the text: Inhibition of DNA repair is proposed as a strategy for combating cancer. Synthetic lethality is an approach that exploits preexisting DNA repair deficiencies in certain tumors to develop inhibitors of DNA repair pathways that compensate for the tumor-associated DNA repair deficiency. Because helicases play critical roles in the DNA damage response and in DNA repair, particularly in actively dividing and replicating cells, characterization of synthetic lethal relationships of DNA helicases may be of value in developing improved anticancer treatment strategies; moreover, small molecules that specifically target a given DNA helicase may be useful for understanding its role in cellular nucleic acid metabolism. The goal of this project is to identify small molecule, non-covalent chemical inhibitors of the Werner syndrome (WS) helicase (WRN), which plays an important role in cell proliferation, the replication stress response, and DNA repair. […] The WRN gene product that is defective in the chromosomal instability disorder has DNA helicase and exonuclease activities and interacts with a number of nuclear proteins to maintain genomic stability. We will employ an optimized high-throughput screening assay that utilizes a fluorescence intensity modulation scheme with a fluorophore and quencher positioned near one another within a duplex deoxyoligonucleotide that contains a single forked structure. After a high-throughput screen of the ~350,000-member Molecular Libraries Small Molecule Repository (MLSMR) collection, followed by data analysis and hit selection, a panel of confirmatory, as well as secondary and ternary, assays will be employed to identify high-confidence WRN inhibitors. Structure-activity relationships will be investigated for the top candidate inhibitor series through medchem expansion. These are the results of the primary screening campaign against the MLSMR. NIH Chemical Genomics Center [NCGC] NIH Molecular Libraries Probe Centers Network [MLPCN] MLPCN Grant: MH096530 Assay Submitter (PI): Robert Brosh, National Institute of Aging
Three muL of reagents (buffer in columns 3 and 4 as negative controls; WRN at 20 nM final concentration in columns 1 and 2 as positive controls; columns 5-48 as test reactions) will be dispensed into a 1536-well Greiner black plate via solenoid-valve based nanoliter dispensers. Compounds (23 nL each in columns 5-48) and control (23 nL each in column 2 as dose-response) will be transferred via a Kalypsys pintool equipped with a 1536-pin array. Plates will be incubated for 15 min at room temperature, and then 1 µL of substrate (100 nM forked duplex oligonucleotide and 2 mM ATP final concentrations) will be added to start reaction, and plate will be transferred into a ViewLux high-throughput CCD imager where reaction progress is measured in kinetic mode using standard red-fluorescence optics (excitation filter 525 nm, emission filter 598 nm).
% is scaled to controls: 0 for no effect and ±100 for the full control effect; potency is read from the fitted curve at half-maximal effect.

| Compound | activity change, negative = inhibition [%] | Potency |
| --- | --- | --- |
| C=CS(=O)c1sc(Cl)c(N2CCOCC2)c1[N+](=O)[O-] (stereo not drawn) | – | 31.6 µM (active) |
| O=S(=O)(Nc1ccc(OC(F)(F)F)cc1)c1cccc2nonc12 | -10.1 | – |
| O=C(Cn1nnc2ccccc2c1=O)NCc1ccc(Cl)cc1 | 7.75 | – |
| COc1c(Br)cc2c(C)c(C(=O)N3CCOCC3)oc2c1Br | -1.91 | – |
| CC(=O)NC(c1ccccc1)c1nc(-c2cccc(C(C)C)c2)cs1 (stereo not drawn) | -6.85 | – |
| O=C(/C=C/Sc1ncn[nH]1)c1ccc(Cl)cc1 | – | 35.5 µM (active) |
| CN(Cc1c(F)cccc1Cl)S(=O)(=O)c1cccs1 | -5.6 | – |
| CCC(C)CN1C(=O)CSCC1(C)C(=O)NCc1ccccc1 (stereo not drawn) | -3.61 | – |
| COc1ccc(OC(C)C(=O)Nc2cccnc2)cc1 (stereo not drawn) | 2.46 | – |
| CCc1nc2ccc(C(=O)NCc3ccc(OC)cc3)cn2c1N(CC)Cc1cccc(Br)c1 | -8.24 | – |
| O=C(CNS(=O)(=O)c1ccc(Br)s1)NCc1ccc2c(c1)OCO2 | 4.96 | – |
| CC(=O)Nc1nc(N(C)C)nc(N(C)C)n1 | -1.07 | – |
| COc1ccc(C(C)=O)cc1COC(=O)Cn1cnc2ccccc2c1=O | -5.02 | – |
| CCCCCNC(=O)C1C(=O)Nc2ccccc2C(=O)N1C(C)(C)C (stereo not drawn) | 4.68 | – |
| O=C(/C=C/c1cccs1)NCc1cccnc1 | 1.39 | – |
| COC(=O)C1=C(C(=O)OC)[C@@H]2N(C)c3ccccc3[C@@]23C[C@@H](C(=O)OC)N(C(=O)c2ccco2)C3=N1 | 2.76 | – |
| C=CC(=O)Nc1ccc(Nc2ccnc(Nc3ccc(N4CCN(C)CC4)cc3)n2)cc1 | – | 50.1 µM (active) |
| COc1ccc(CNC(=O)/C(C#N)=C/c2cccc(OC)c2OC)cc1 | -7.89 | – |
| C#CCOCCOCCOCCNc1nc(N2CCN(C(=O)[C@H](CCCCN)n3cc([C@@H](N)C(C)CC)nn3)CC2)nc(N2CCN(C(=O)[C@H](Cc3ccc(O)cc3)n3cc([C@@H](N)C(C)CC)nn3)CC2)n1 (stereo partly drawn) | -8.56 | – |
| COc1ccc(Cn2c(=O)sc3ccccc32)cc1OC | 1.12 | – |
| O=C1NC[C@H](CCCCN2CCN(CCc3ccccc3)C(=O)C2=O)N(CC2CCCCC2)C1=O | 3.05 | – |
| COCCNC(=O)Nc1ccc2nc(-c3ccco3)c(-c3ccco3)nc2c1 | – | 14.1 µM (active) |

| Compound | activity change, negative = inhibition [%] | Potency |
| --- | --- | --- |
| Cc1ccc2nc(-c3ccncc3)cc(C(=O)Nc3ccc(OC(F)F)cc3)c2c1 | – | 44.7 µM (active) |
| O=C(CSc1nnc(-c2ccncc2)o1)NCc1ccc(Cl)cc1 | -4.04 | – |
| Cc1c(CC(=O)N2CCN(C(=O)C3COc4ccccc4O3)CC2)c(=O)oc2c(O)c(O)ccc12 (stereo not drawn) | – | 10 µM (active) |
| CS(=O)(=O)N1CCCCC1c1cc(C(=O)NCc2ccccc2)no1 (stereo not drawn) | -12.7 | – |
| COC(=O)C1=CN(c2c(C)cc(C)cc2C)C(N)=C(C#N)C1c1cccc(F)c1 (stereo not drawn) | -5.53 | – |
| CCc1ccc(N(CC(=O)NCc2cccnc2)S(=O)(=O)c2ccccc2)cc1 | 12.3 | – |
| Cc1cccc(CN2CCN(C3CN(Cc4cn(Cc5cc(C)cc(C)c5)nn4)S(=O)(=O)C3)CC2)c1 (stereo not drawn) | -9.29 | – |
| Cc1cccc(C)c1NC(=O)C(c1cccc2ccccc12)n1c(=O)c(-c2ccco2)nc2ccccc21 (stereo not drawn) | -2.69 | – |
| COc1ccc(OC)c(/C=N/NC(=O)c2ccc[n+](CC(=O)c3ccccc3)c2)c1 | -1.88 | – |
| CCOC(=O)N1CCN(C(=O)c2ccc(CN(c3ccc(C)c(C)c3)S(C)(=O)=O)cc2)CC1 | 2.1 | – |
| CC(C)C[C@H]1CNC(=S)N1C[C@H]1CCCN1C[C@H](Cc1ccc(O)cc1)N1C[C@H](Cc2ccc(O)cc2)N(CC2CCCCC2)C1=S | -7.7 | – |
| O=C(O)C1C2C=CC(C2)C1C(=O)N1CCN(CCO)CC1 (stereo not drawn) | -16.9 | – |
| COc1ccc(CS(=O)/C(Cl)=C(/Cl)C(=O)Nc2ccc(OC)nc2)cc1 (stereo not drawn) | – | 17.8 µM (active) |
| COc1cccc(/C=N/Nc2ccc(S(=O)(=O)Nc3ccccc3C(=O)O)cc2[N+](=O)[O-])c1O | – | 39.8 µM (active) |
| CCc1ccc(CN(C)C(=O)CCc2nnc(-c3ccc(-c4ccccc4)cc3)o2)nc1 | -8.97 | – |
| CC(O)CN(Cc1ccc(Cl)cc1)CC(C)O (stereo not drawn) | -5.28 | – |
| COc1ccc(N(CC(=O)NCCSCc2cccc(Cl)c2)S(C)(=O)=O)cc1 | 1.93 | – |
| O=C1c2cccc3cccc(c23)C(=O)N1CCCCCc1n[nH]c(=S)o1 | – | 100 µM (active) |
| COc1ccc(CN2CCC(C)(Oc3cccc(F)c3)C2)c2ccccc12 (stereo not drawn) | 18.3 | – |
| COCCN1C(=O)c2oc3c(C)cc(C)cc3c(=O)c2C1c1cccc(O)c1 (stereo not drawn) | -6.21 | – |
| CC(NC(=O)C(=O)NN=C1CCC(C(C)(C)C)CC1)c1ccccc1 (stereo not drawn) | -0.0663 | – |
